# Measurements: article PMC7819943, “Rice protein-binding microarrays: a tool to detect cis-acting elements near promoter regions in rice”
# In all, about 39,000 sequences were measured (“fluorescence intensity (a.u.)”: median about 4,300, highest 2% from about 39,000 on). The list comes from a sample in which the highest values are over-represented; it also holds similar and randomly drawn sequences.
# Target: T1, OsSMF1 (Oryza sativa, UniProt Q6ZLB0 1-436)
# T1 sequence: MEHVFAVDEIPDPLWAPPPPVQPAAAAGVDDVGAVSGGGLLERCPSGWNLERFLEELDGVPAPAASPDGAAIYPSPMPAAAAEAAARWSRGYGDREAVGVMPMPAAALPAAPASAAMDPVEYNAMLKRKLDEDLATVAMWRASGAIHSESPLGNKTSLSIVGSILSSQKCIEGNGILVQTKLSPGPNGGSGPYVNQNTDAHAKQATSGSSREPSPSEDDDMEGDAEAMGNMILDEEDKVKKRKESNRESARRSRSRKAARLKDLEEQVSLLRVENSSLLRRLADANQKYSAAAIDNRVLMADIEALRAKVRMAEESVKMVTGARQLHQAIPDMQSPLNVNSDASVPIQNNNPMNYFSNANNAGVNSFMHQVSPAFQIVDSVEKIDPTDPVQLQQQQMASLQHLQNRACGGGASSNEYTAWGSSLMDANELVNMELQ
# Assay: protein-binding microarray (RPBM); PBS, 2% BSA, 51.3 ng/ul salmon testes DNA, 50 uM zinc acetate, 200 nM TF, 25 C, 1 h; high values mean tight binding
# Details: protein: recombinant; tags: N-terminal polyhistidine and DsRed monomer fusion (pET32a); chain copies: 2; label: CyDye5-dUTP incorporated in the synthesized complementary strand; 3' TTTTT single-stranded linker to array surface; dsDNA, one strand shown
# Procedure, shortened: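 Binding signal is reported as fluorescence intensity per feature (arbitrary units) from an Axon 4000B scanner. Incubation used 200 nM of each Ni–NTA-purified, N-terminally polyhistidine- and DsRed-fused transcription factor from E. coli BL21-CodonPlus on a double-stranded custom Agilent array for 1 h at 25 °C, with 50 µM zinc acetate in the buffer, followed by washing.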
row,Sequence,binding signal
1,CCGCCTTGCGTGGCTGAACTTCTTCTGATGGTCCCCGCCTCGGAGTCACCTAGTGCAG,3290 fluorescence intensity (a.u.)
2,GCTTCTGCTGTGGCTGTGCTGAGCTTTCACAGTCACAGCCCGGAGTCACCTAGTGCAG,3550 fluorescence intensity (a.u.)
3,TTAATAATAGCCATGTGCGTCATTAGACGGTAGTACGATCCGGAGTCACCTAGTGCAG,5910 fluorescence intensity (a.u.)
4,TACTATTAGGTATGTGGTATCCATAACCCTGACACATACCCGGAGTCACCTAGTGCAG,3600 fluorescence intensity (a.u.)
5,GCCGCCGCCGCCGCCGCCGCCGCTGTGTGTACGACTACGACGGAGTCACCTAGTGCAG,3250 fluorescence intensity (a.u.)
6,TTTGTACTCATTTTATTACAACATGAACAAACCCTTCTTTCGGAGTCACCTAGTGCAG,3500 fluorescence intensity (a.u.)
7,CCCGAGAGCGAACGGCCGTCTGCCACGTCATTTTCGCCGCCGGAGTCACCTAGTGCAG,29700 fluorescence intensity (a.u.)
8,GCACCTCGCAATATCCATGGTCCCCGCTGCCCGTGGACTCCGGAGTCACCTAGTGCAG,41200 fluorescence intensity (a.u.)
9,AACCATAATGTTTGTGACACATTAAGGGCCTGTTCACTTTCGGAGTCACCTAGTGCAG,3660 fluorescence intensity (a.u.)
10,GCCAACGAGGTCGCGTTCGACAAGGTGAAGGACGCCGGCGCGGAGTCACCTAGTGCAG,39600 fluorescence intensity (a.u.)
11,GATCAAGGAGGCCGTGGCGGACAGGGAGTGCGGGGTGGATCGGAGTCACCTAGTGCAG,3360 fluorescence intensity (a.u.)
12,GTCTTTCTTCAATTGTTATTATTGTCATAAATCAGGAGAACGGAGTCACCTAGTGCAG,22600 fluorescence intensity (a.u.)
13,CCTCCACCCTCACCGGCGCCACGCCGACGCCTCCGCCCTCCGGAGTCACCTAGTGCAG,5600 fluorescence intensity (a.u.)
14,CCATCTCGGCCCATGAGGATGCTGACGTCACCGCGTCGTCCGGAGTCACCTAGTGCAG,42700 fluorescence intensity (a.u.)
15,AAGAGATGGGGATTAAACCAATTGGGCCGAAAGATATGTCCGGAGTCACCTAGTGCAG,41200 fluorescence intensity (a.u.)
16,GAGTTGTGACTGTGAGGCACACCAATGGCGGCCCATGGATCGGAGTCACCTAGTGCAG,3740 fluorescence intensity (a.u.)
17,TCACCAGCGTCCGGTCAGCCATGGCGCTGAGTGGCCTCTTCGGAGTCACCTAGTGCAG,21000 fluorescence intensity (a.u.)
18,TCGATCTGCACATGTGCACGCGCATGTGTCGTCGGCTTAGCGGAGTCACCTAGTGCAG,3230 fluorescence intensity (a.u.)
19,CAATCCAACCGTCGTCGCGCCGCACACCGGCCACCCACCCCGGAGTCACCTAGTGCAG,20700 fluorescence intensity (a.u.)
20,CTATGGCTCATGAGCCAAAATTCAAAAGGCTAACGTTGGCCGGAGTCACCTAGTGCAG,43400 fluorescence intensity (a.u.)
21,TATAAATTTGGACACATATATGAAACACATATATTGATCCCGGAGTCACCTAGTGCAG,30400 fluorescence intensity (a.u.)
22,AGGTAATGTATCATAAAACTATAGATTTAACACTAAATTTCGGAGTCACCTAGTGCAG,53000 fluorescence intensity (a.u.)
23,AGCACCACGGTCAATGCCACGTATGTGCCACGTCATCCAACGGAGTCACCTAGTGCAG,46600 fluorescence intensity (a.u.)
24,CCGCCACCCGCTGCCCGGGGAGCTCCGCCTTCACCTCCGCCGGAGTCACCTAGTGCAG,7820 fluorescence intensity (a.u.)
25,CGGAGTGGCCAGCGTGGTGACAAGCGCGACGTGGCGGCTTCGGAGTCACCTAGTGCAG,6830 fluorescence intensity (a.u.)
26,TTTTGACCCGGTTTTAGCCTACGTGACGGCTAAGTCAGCGCGGAGTCACCTAGTGCAG,4480 fluorescence intensity (a.u.)
27,GTGTGCCGCCGCCGCTGACTCCGGAGGGAGAGGACGAGCTCGGAGTCACCTAGTGCAG,3320 fluorescence intensity (a.u.)

row,Sequence,binding signal
1,AGGTGGAGGCGCCGGTGTGGGTGGTGGAGCGGGAGGAGGTCGGAGTCACCTAGTGCAG,4096 fluorescence intensity (a.u.)
2,AAATGGGGCCTAGAGTTCCAACCAATTGCAGCAAGAGCAGCGGAGTCACCTAGTGCAG,3230 fluorescence intensity (a.u.)
3,CGCCTTATCCTCCCGCCTTTTCACGTCCCGCCACGCCGACCGGAGTCACCTAGTGCAG,4060 fluorescence intensity (a.u.)
4,GCGTGTGCATCTGCCATGTAATCCAAAATATAGCCATGAACGGAGTCACCTAGTGCAG,3660 fluorescence intensity (a.u.)
5,AAAATAAAATTTATTAATAATATTTTATCTATATTTACGACGGAGTCACCTAGTGCAG,30400 fluorescence intensity (a.u.)
6,ACAAATTATAAGTAACAAACTTTTGTGACGTATAGTAGCCCGGAGTCACCTAGTGCAG,4440 fluorescence intensity (a.u.)
7,CTCCTCCTCCGGCCACGTCGACGTCGCACCAACCGCCGCCCGGAGTCACCTAGTGCAG,14700 fluorescence intensity (a.u.)
8,ATTAATAGCAGTGACGTCTTGCACATACTGTATGAGTCATCGGAGTCACCTAGTGCAG,11000 fluorescence intensity (a.u.)
9,TATGGATGGGTTTTATTAATAGTCTACGTTTAATATTTATCGGAGTCACCTAGTGCAG,4490 fluorescence intensity (a.u.)
10,ACCAGCCACGTAGGCGCCACGTCAGCTAAAACCGCCTTCACGGAGTCACCTAGTGCAG,19900 fluorescence intensity (a.u.)
11,TAGGCAAATTACATGGCATGTGCCACGTCGTTGTTGCACCCGGAGTCACCTAGTGCAG,16500 fluorescence intensity (a.u.)
12,CCGTCGCCGTCGGCACCGCCGCCGGAGCTCCTCCCTGCTCCGGAGTCACCTAGTGCAG,3220 fluorescence intensity (a.u.)
13,CTGAAAAGTTGTGTGTGTATGACATGTTGATGTGATGGAACGGAGTCACCTAGTGCAG,5180 fluorescence intensity (a.u.)
14,TAAGCTAACCTTGTACTAAGATGTGACACATCCAAGTACACGGAGTCACCTAGTGCAG,3630 fluorescence intensity (a.u.)
15,AACTTTGTTGTTGATGACGTTTTCAGTTGAAGTCGTTCACCGGAGTCACCTAGTGCAG,7120 fluorescence intensity (a.u.)
16,TGGTATGAATGGATAATTTGTTTCTGTCTTATGTGTTGCTCGGAGTCACCTAGTGCAG,3150 fluorescence intensity (a.u.)
17,GTTGACCCGCAGTTCCCCTTTGTTTTCCACGTGTTTCTTCCGGAGTCACCTAGTGCAG,7790 fluorescence intensity (a.u.)
18,CATAGATGGGCTCATCAGTAATGCTCCATATCAACACGACCGGAGTCACCTAGTGCAG,35200 fluorescence intensity (a.u.)
19,TCGCCAACTCGCGCCCAATCCCGGCTTGACACGTCACCCCCGGAGTCACCTAGTGCAG,42000 fluorescence intensity (a.u.)
20,GCTCTCGCTGACGCTGCCGCTCCGCCTGCCTCCGCCCGCGCGGAGTCACCTAGTGCAG,3900 fluorescence intensity (a.u.)
21,GCTGTTGGTTGGTGCCACATCCCACGCTGCCATGCCATGCCGGAGTCACCTAGTGCAG,4910 fluorescence intensity (a.u.)
22,TGATGGCCGGTGATCAGTGGCATGTGCATGTTATATTATTCGGAGTCACCTAGTGCAG,3260 fluorescence intensity (a.u.)
23,TATGTATGATCTCTTCCTGTAACATTTTCATCATCTAACCCGGAGTCACCTAGTGCAG,3480 fluorescence intensity (a.u.)
24,TTTAATTCAAATGCCAGCTAAGCGCTACGTCAACCCTACACGGAGTCACCTAGTGCAG,15500 fluorescence intensity (a.u.)
25,GGGCTCCCTCCACCGCCGCCTCCGCCACCGCCTCGCCGCCCGGAGTCACCTAGTGCAG,3150 fluorescence intensity (a.u.)
26,AAAGCCAAACAAGTGTCCAAACGGCTAGGAGTCAACCTCGCGGAGTCACCTAGTGCAG,41200 fluorescence intensity (a.u.)
27,TTTGATCACCGGTCCGGTCTTAATAACTATGTGGCAGACGCGGAGTCACCTAGTGCAG,3660 fluorescence intensity (a.u.)
